We go through 8 compounds from PubChem BioAssay (Tox21).

Assay [1] in a line: qHTS assay to identify small molecule agonists of the TGF-beta/Smad signaling pathway (AID 1346859; active = well fitted activation curve with a large enough effect in the signal ratio in the repeat runs, not every such curve was filed as active; the % refers to the signal ratio; note: series mostly up to about 77 µM). In outline: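 HEK 293T cells stably carrying a beta-lactamase reporter driven by the Smad binding element were seeded overnight, exposed to DMSO-dissolved compounds for 5 hr at 37 C, 5% CO2, then loaded with FRET substrate for 2 hr at room temperature.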
Assay [2] addresses Thyrotropin-releasing hormone receptor (Homo sapiens) (UniProt P34981). Description: qHTS assay to identify small molecule antagonists of the thyrotropin-releasing hormone receptor (TRHR) signaling pathway (AID 1346877; active = well fitted inhibition curve with a large enough effect in the repeat runs, not every such curve was filed as active; note: series mostly up to about 51 µM). In a few lines:
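Antagonism is measured as suppression of the calcium response to 1 nM TRH in TRHR-HEK293 cells that have been dye-loaded for 2 h at 37 °C after overnight plating. Each compound is tested at 15 concentrations in triplicate.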
For orientation: In qHTS, concentration-response curves come from the screen itself.

The target is the same in assay [3]. The assay is described as follows: qHTS assay to identify small molecule agonists of the thyrotropin-releasing hormone receptor (TRHR) signaling pathway (AID 1346891; calls by dose curve; note: series mostly up to about 58 µM). In a few lines:
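TRHR-expressing HEK293 cells were plated 18 h at 37 °C/5% CO2, loaded with calcium dye 2 h at 37 °C, then given compound in DMSO; fluorescence was read kinetically for 3 min at 1 s intervals.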

A short description of assay [4]: Human pregnane X receptor (PXR) small molecule agonists, qHTS cell viability counter screen (AID 1346977). Note: nearly all actives have a fitted effect of over 50% in size. In outline: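 PXR-Luc HepG2 cells in medium with 5% charcoal-stripped FBS were pre-incubated 5hr, then exposed to compounds for 24hr at 37C. Viability was read in the same wells by CellTiter-Fluor fluorescence, reagent added after 23hr with a 1hr incubation.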

A short description of assay [5]: Caspase-3/7 induction in HepG2 cells by small molecules, qHTS assay (AID 1346978). Note: nearly all actives have a fitted effect of over 15% in size. In a few lines:
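Wild-type HepG2 cells (2,000/well) were settled 5 h at 37 C, 5% CO2, then exposed to compounds in DMSO for 17 h. Caspase-3/7 activity was read by luminescence 30 min after adding Caspase-Glo 3/7 reagent at room temperature.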

Assay [6] in a line: Caspase-3/7 induction in CHO-K1 cells by small molecules, qHTS cell viability counter screen (AID 1346979). Note: nearly all actives have a fitted effect of over 35% in size. In outline: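 Wild-type CHO-K1 cells were seeded at 1,500 per well, rested 5hr at 37 C, then exposed to compounds in DMSO. After 16hr, CellTiter-Fluor reagent was added and fluorescence read 1hr later as the viability measure.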
Assay [7] is described as follows: Caspase-3/7 induction in CHO-K1 cells by small molecules, qHTS assay (AID 1346980). Note: nearly all actives have a fitted effect of over 15% in size. In a few lines: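 Wild-type cells were seeded at 1,500 per well and settled 5 hr at 37 C, 5% CO2, then exposed to DMSO-dissolved compounds for 17 hr. Caspase-Glo 3/7 reagent was added, and luminescence was read after 30min at room temperature.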
The nature of assay [8]: Caspase-3/7 induction in HepG2 cells by small molecules, qHTS cell viability counter screen (AID 1346981). Note: series mostly up to about 92 µM; nearly all actives have a fitted effect of over 30% in size. In outline:
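Cell viability is measured as a cytotoxicity counter screen alongside the Caspase-Glo 3/7 readout in identical wells. Wild-type HepG2 cells are treated with test compounds for 16 hr at 37 C before CellTiter-Fluor addition and a 1-hr incubation.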

Assay [9] concerns the target Nuclear receptor subfamily 1 group I member 2 (Homo sapiens) (UniProt O75469). The assay is described as follows: Human pregnane X receptor (PXR) small molecule agonists, qHTS assay (AID 1346982). Note: nearly all actives have a fitted effect of over 35% in size. Note: potency is the fitted concentration of half-maximal effect. In a few lines:
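Cells: HepG2 stably carrying PXR-Luc. Medium held 5% charcoal-stripped FBS. Compounds in DMSO added after 5 hr plating, incubated 24 hr, then luminescence quantified with ONE-Glo.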

Assay [10] concerns the target Cytochrome P450 2D6 (Homo sapiens) (UniProt P10635). The assay is described as follows: Cytochrome P450 Family 2 Subfamily D Member 6 (CYP2D6) small molecule antagonists: luciferase reporter qHTS assay (AID 1671196). For activity change, negative = inhibition: series mostly up to about 120 µM. Note: nearly all actives have a fitted effect of over 50% in size. Note: potency is the fitted concentration of half-maximal effect. In a few lines:
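Enzyme and proluciferin substrate were first combined with test chemical for 10 min at room temperature. Adding NADPH regeneration solution started a 1 h reaction, stopped with luciferin detection reagent and read by luminescence 20 min later.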
In general terms: In a reporter assay the amount or activity of a reporter protein is the signal.

The target in assay [11] is Cytochrome P450 2C19 (Homo sapiens) (UniProt P33261). The assay is described as follows: Cytochrome P450 Family 2 Subfamily C Member 19 (CYP2C19) small molecule antagonists: luciferase reporter qHTS assay (AID 1671197). For activity change, negative = inhibition: series mostly up to about 120 µM. Note: nearly all actives have a fitted effect of over 65% in size. Note: potency is the fitted concentration of half-maximal effect. In outline:
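P450-Glo CYP2C19 system: enzyme-substrate mix with compound 10 min at room temperature, then NADPH regeneration solution, 1 h at 37C. Proluciferin-to-luciferin conversion detected by luminescence after 20 min with detection reagent; ketoconazole as positive control.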

The target of assay [12] is Cytochrome P450 2C9 (Homo sapiens) (UniProt P11712). Description: Cytochrome P450 Family 2 Subfamily C Member 9 (CYP2C9) small molecule antagonists: luciferase reporter qHTS assay (AID 1671198). Note: series mostly up to about 120 µM; nearly all actives have a fitted effect of over 50% in size. In a few lines:
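CYP2C9 activity was measured with a P450-Glo proluciferin substrate. Enzyme–substrate mix was held with compound for 10 min at room temperature, then NADPH regeneration solution was added for 1 h at 37C. Luciferin product was read as luminescence.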

The target in assay [13] is Cytochrome P450 1A2 (Homo sapiens) (UniProt P05177). Description: Cytochrome P450 Family 1 Subfamily A Member 2 (CYP1A2) small molecule antagonists: luciferase reporter qHTS assay (AID 1671199). For activity change, negative = inhibition: series mostly up to about 120 µM. Note: nearly all actives have a fitted effect of over 50% in size. Note: potency is the fitted concentration of half-maximal effect. In outline:
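Compounds were incubated with CYP1A2 and a luminogenic proluciferin substrate for 10 min at room temperature before the reaction was started with NADPH regeneration solution. After 1 h, detection reagent was added and light output, proportional to CYP activity, was recorded.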

Assay [14] addresses Voltage-gated inwardly rectifying potassium channel KCNH2 (Homo sapiens) (UniProt Q12809). The assay is described as follows: Human Ether-a-go-go-Related Gene (hERG) channel small molecule antagonists: fluorescence cell-based qHTS assay (AID 1671200).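 For activity change, negative = inhibition: hERG-expressing U2OS cells given a thallium stimulus after FluxOR II dye loading; series mostly up to about 77 µM.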 Note: nearly all actives have a fitted effect of over 50% in size. Note: potency is the fitted concentration of half-maximal effect. In a few lines:
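U2OS cells expressing the channel were plated at 1000 cells/well, incubated overnight at 37 C, then loaded with FluxOR II thallium-sensitive dye for 1 h at room temperature in the dark, with a further 10 min at room temperature before stimulation.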
On the technique in general: Block of hERG is tested as a sign of cardiac risk.

For assay [15], the target named is Cytochrome P450 3A4 (Homo sapiens) (UniProt P08684). The assay is described as follows: Cytochrome P450 Family 3 Subfamily A Member 4 (CYP3A4) small molecule antagonists: luciferase reporter qHTS assay (AID 1671201). In a few lines: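 P450-Glo CYP3A4 system with proluciferin substrate; compounds preincubated 10 min RT with enzyme-substrate mix, then NADPH regeneration added for 1 h RT. Detection reagent 20 min, luminescence read as relative luminescence units.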
Sequence of Cytochrome P450 3A4 (Homo sapiens) (P08684 whole entry, looked up): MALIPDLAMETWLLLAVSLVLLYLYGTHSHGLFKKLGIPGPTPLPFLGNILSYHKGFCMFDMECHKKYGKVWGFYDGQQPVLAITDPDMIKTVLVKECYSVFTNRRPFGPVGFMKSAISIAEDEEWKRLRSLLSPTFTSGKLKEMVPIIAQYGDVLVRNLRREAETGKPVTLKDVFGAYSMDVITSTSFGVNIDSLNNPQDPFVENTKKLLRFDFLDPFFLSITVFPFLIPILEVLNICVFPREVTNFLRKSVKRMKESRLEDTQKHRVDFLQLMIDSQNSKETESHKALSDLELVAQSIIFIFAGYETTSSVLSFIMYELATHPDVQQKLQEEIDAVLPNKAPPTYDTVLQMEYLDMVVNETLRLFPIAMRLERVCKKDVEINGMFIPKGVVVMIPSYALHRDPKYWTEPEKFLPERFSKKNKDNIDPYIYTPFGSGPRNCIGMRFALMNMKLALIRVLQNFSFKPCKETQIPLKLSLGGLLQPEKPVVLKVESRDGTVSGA

Assay [16] deals with Nuclear receptor subfamily 1 group I member 2 (Rattus norvegicus) (UniProt Q9R1A7). Description: Rat pregnane X receptor (rPXR) activation by small molecules, qHTS assay (AID 1346983). Note: nearly all actives have a fitted effect of over 20% in size. The note with it: rPXR luciferase reporter cells, One-Glo luminescence, 24 h; max activation: hits give high values. In a few lines: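 Cell-based rPXR luciferase reporter assay, 2,000 cells per well, rested 5hr at 37 C before compound addition in DMSO, then 24 hr at 37 C. One-Glo reagent was added and luminescence read after 30 min at room temperature.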
Sequence of Nuclear receptor subfamily 1 group I member 2 (Rattus norvegicus) (Q9R1A7 whole entry, looked up): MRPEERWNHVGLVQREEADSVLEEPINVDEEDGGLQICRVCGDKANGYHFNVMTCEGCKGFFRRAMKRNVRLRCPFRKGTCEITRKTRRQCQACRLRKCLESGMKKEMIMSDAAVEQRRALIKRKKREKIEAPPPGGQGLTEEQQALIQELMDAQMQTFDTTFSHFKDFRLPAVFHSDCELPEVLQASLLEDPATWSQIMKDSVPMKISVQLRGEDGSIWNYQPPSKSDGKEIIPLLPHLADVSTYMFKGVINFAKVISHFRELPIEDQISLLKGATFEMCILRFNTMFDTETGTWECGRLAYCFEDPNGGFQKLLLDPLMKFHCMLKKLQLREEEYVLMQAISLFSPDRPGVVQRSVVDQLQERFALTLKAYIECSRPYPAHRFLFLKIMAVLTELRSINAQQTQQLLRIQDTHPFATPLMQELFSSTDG

The target of assay [17] is Nuclear receptor subfamily 1 group I member 2 (Homo sapiens) (UniProt O75469). The assay is described as follows: CYP3A4 induction through human pregnane X receptor (PXR) by small molecules, qHTS assay (AID 1346984). Note: nearly all actives have a fitted effect of over 40% in size. In a few lines: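 Quantitative HTS in DPX-2 cells, i.e. HepG2 transfected with PXR response element and CYP3A4-promoter luciferase. Compounds in DMSO incubated 24hr at 37C; then P450-Glo CYP3A4 substrate, 3uM final, 3hr; One-Glo luminescence.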
Sequence of Nuclear receptor subfamily 1 group I member 2 (Homo sapiens) (O75469 whole entry, looked up): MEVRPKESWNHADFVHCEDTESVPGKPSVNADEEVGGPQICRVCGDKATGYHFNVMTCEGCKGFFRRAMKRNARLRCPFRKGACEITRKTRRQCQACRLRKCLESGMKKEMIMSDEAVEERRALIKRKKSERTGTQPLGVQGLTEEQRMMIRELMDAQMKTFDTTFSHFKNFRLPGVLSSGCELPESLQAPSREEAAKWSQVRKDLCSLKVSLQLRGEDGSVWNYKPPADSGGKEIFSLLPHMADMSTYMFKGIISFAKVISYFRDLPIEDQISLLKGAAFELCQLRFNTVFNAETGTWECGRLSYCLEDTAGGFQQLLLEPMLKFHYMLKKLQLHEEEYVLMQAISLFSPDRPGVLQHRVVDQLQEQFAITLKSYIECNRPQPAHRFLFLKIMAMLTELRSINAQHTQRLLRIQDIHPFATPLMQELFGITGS

The target is the same in assay [18]. Description: Human pregnane X receptor (PXR) activation by small molecules, qHTS assay (AID 1346985). Note: nearly all actives have a fitted effect of over 40% in size. In outline:
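DPX-2 cells (HepG2 co-transfected with a PXR response element and a CYP3A4-promoter luciferase construct) were seeded at 2,000 per well, rested 5 hr at 37C, then exposed to DMSO-dissolved compounds for 24 hr. Activation was read as luciferase luminescence.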

A number with no mark means an inactive call. Results filed as inconclusive are left out. Active and inactive are the calls of the source. Unless noted, calls come from the whole dose curve; as a rule, active = well fitted curve in the direction sought with a large enough effect in the repeat runs; inconclusive = weak or mixed curves; inactive = no such curve, though single readings can be large; an effect the other way counts as inactive or inconclusive.
% is set by controls: 0 for no effect and ±100 for the full control effect.

Sequence of Thyrotropin-releasing hormone receptor (Homo sapiens) (P34981 whole entry, looked up): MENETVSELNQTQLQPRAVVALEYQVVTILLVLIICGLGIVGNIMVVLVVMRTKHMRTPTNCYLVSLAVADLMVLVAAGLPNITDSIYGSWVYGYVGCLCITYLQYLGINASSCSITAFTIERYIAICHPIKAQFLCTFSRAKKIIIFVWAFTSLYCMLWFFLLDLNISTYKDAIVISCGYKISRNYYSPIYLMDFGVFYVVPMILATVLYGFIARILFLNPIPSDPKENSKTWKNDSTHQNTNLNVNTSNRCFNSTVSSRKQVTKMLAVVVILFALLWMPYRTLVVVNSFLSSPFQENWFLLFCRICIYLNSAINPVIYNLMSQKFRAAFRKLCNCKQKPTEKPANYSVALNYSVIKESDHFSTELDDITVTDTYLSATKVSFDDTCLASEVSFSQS
Sequence of Cytochrome P450 2C9 (Homo sapiens) (P11712 whole entry, looked up): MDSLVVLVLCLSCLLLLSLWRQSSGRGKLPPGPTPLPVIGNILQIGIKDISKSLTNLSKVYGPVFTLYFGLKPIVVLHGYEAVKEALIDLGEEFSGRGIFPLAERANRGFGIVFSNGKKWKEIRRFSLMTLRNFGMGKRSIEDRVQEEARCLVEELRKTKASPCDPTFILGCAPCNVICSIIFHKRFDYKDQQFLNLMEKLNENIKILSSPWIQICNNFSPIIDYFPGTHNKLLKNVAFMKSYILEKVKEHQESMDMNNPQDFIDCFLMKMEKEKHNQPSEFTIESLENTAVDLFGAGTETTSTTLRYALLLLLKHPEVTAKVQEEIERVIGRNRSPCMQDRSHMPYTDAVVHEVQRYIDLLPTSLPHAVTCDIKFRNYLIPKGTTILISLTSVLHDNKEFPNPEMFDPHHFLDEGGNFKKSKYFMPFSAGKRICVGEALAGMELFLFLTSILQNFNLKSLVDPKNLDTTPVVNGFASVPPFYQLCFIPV
Sequence of Voltage-gated inwardly rectifying potassium channel KCNH2 (Homo sapiens) (Q12809 whole entry, looked up): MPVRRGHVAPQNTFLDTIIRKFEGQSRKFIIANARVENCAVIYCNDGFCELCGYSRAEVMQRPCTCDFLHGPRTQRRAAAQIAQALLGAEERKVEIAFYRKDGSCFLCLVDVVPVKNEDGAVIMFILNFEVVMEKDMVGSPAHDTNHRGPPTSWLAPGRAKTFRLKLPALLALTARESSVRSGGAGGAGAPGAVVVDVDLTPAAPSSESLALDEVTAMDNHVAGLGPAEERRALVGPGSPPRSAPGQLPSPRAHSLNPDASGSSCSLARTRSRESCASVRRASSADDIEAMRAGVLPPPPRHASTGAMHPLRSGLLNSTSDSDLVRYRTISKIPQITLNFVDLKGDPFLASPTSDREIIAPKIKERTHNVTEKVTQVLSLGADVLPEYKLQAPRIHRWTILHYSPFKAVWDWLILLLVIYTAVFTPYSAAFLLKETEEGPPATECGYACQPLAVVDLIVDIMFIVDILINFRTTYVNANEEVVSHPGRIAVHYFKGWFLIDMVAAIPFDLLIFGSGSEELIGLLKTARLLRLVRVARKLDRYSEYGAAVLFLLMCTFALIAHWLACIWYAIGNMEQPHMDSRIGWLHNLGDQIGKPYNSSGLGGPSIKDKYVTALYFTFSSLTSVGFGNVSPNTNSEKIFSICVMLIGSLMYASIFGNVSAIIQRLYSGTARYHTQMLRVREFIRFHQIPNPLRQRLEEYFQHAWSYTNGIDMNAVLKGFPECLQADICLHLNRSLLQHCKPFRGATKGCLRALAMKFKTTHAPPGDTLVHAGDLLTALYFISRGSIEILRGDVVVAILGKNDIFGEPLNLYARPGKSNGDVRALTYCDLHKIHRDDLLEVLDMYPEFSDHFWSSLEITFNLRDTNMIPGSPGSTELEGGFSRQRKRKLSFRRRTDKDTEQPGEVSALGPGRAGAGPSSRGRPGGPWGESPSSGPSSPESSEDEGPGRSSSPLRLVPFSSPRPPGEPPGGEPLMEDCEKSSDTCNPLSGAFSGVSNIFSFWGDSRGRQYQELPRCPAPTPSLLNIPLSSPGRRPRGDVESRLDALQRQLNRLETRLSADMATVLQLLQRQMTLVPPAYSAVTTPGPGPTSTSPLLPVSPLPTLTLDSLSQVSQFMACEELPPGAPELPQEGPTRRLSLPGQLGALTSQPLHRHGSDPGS
Sequence of Cytochrome P450 2D6 (Homo sapiens) (P10635 whole entry, looked up): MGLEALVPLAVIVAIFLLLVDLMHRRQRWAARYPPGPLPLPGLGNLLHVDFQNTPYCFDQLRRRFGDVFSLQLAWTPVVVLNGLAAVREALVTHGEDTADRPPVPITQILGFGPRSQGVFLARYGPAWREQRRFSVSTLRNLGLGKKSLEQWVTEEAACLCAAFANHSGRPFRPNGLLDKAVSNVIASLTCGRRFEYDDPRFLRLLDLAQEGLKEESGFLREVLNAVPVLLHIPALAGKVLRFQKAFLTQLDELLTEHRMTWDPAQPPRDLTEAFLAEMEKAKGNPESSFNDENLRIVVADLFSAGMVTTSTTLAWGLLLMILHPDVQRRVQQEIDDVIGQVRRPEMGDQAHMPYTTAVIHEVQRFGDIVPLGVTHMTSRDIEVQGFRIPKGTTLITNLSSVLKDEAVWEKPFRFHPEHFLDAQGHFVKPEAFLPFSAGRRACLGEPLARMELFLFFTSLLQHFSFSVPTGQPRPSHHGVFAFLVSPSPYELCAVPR
Sequence of Cytochrome P450 2C19 (Homo sapiens) (P33261 whole entry, looked up): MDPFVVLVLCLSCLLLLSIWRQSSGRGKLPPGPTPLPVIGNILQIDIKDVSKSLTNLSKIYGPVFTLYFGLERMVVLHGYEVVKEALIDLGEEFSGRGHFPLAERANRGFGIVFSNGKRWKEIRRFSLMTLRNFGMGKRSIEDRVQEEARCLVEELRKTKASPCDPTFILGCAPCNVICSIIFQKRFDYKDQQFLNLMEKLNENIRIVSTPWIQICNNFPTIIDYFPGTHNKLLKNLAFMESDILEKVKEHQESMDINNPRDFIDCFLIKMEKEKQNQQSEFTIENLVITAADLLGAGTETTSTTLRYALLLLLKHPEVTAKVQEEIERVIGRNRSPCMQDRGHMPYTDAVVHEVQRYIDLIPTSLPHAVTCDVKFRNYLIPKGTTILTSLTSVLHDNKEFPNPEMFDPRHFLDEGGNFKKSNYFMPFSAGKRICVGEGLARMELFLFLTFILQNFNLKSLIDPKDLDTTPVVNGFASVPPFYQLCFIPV
Sequence of Cytochrome P450 1A2 (Homo sapiens) (P05177 whole entry, looked up): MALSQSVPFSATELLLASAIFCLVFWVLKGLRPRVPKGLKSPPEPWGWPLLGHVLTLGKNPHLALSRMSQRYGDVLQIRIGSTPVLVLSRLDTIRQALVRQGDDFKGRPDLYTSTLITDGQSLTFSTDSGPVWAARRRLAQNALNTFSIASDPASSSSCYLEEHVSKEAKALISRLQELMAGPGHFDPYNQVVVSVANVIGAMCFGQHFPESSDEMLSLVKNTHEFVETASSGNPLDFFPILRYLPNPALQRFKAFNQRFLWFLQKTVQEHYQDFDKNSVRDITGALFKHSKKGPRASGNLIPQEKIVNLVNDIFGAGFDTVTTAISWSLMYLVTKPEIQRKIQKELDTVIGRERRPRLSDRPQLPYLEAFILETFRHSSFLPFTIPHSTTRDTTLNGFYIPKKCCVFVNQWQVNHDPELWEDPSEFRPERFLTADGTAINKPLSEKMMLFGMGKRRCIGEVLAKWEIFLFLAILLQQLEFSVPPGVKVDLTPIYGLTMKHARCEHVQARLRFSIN

Turning to `OCCC(F)(F)C(F)(F)C(F)(F)C(F)(F)C(F)(F)C(F)(F)F`, the compound was classed as inactive in assay [1], in assay [2], in assay [4], in [5], in [7] and in assay [8]. Moreover, the Potency entry in assay [3], in [6], in assay [9], in [10], in assay [11] and in [12] was “inactive” each time. Also, the Potency result in assay [14] and in assay [15] was “inactive” throughout. In assay [13], the Potency is 31.7 µM (active).
For the compound `C=CCCCCCCCCCCCCCC`, the activation was 0.917% [at 15.8 µM] in [1], -0.0775% [at 11.8 µM] in assay [3] and 1.1% [at 19 µM] in assay [9]. Besides, the activity, negative = inhibition in [2] was 2.16% [at 10.5 µM]. Besides, the activity change, negative = cytotoxicity in assay [4] is 1.28% [at 19 µM]; in [6], 5.54% [at 19 µM]; in assay [8] it was -0.984% [at 19 µM]. Also, in assay [5], the caspase activation was 1.32% [at 19 µM]. Also, the caspase-3/7 activation in [7] is 1.16% [at 19 µM]. Besides, the activity change, negative = inhibition in [10] was -17.7% [at 23.6 µM]; in assay [12], -3.74% [at 23.6 µM]; in [14] it was 4.07% [at 15.8 µM]; in [15], -5.46% [at 23.6 µM]. The Potency in [11] was 18.6 µM (active).
As to `Cc1ccc2ccccc2n1`, the result in assay [1], in assay [2], in assay [4], in assay [5], in assay [7] and in [8] was inactive. Further, the Potency result in assay [3], in assay [6], in assay [9], in assay [10], in [11] and in assay [12] was “inactive” throughout. In addition, the Potency result in assay [14] and in assay [15] was “inactive” each time.
Regarding `CNC(C)=O`, the compound was classed as inactive in assay [1], in [2], in [4], in assay [5], in assay [7] and in assay [8]. The Potency entry in assay [3], in assay [6], in assay [9], in assay [10], in [11] and in assay [12] was “inactive” each time. Also, the Potency result in [14] and in assay [15] was “inactive” each time.
`CCCCCCCCCCCCCCCC(=O)OC`: the activation is 0.447% [at 15.8 µM] in assay [1], 1.74% [at 11.8 µM] in assay [3] and 4.26% [at 19 µM] in assay [9]. The activity, negative = inhibition in assay [2] is 0.477% [at 10.5 µM]. In addition, the activity change, negative = cytotoxicity in assay [4] was 0.375% [at 19 µM]; in assay [6] it was 3.95% [at 19 µM]; in [8], -1.7% [at 19 µM]. The caspase activation in assay [5] is 1.29% [at 19 µM]. Moreover, the caspase-3/7 activation in assay [7] is 1.1% [at 19 µM]. Besides, the activity change, negative = inhibition is 1.63% [at 23.6 µM] in assay [10]; -1.98% [at 23.6 µM] in assay [11]; 2.75% [at 23.6 µM] in [12]; -9.56% [at 15.8 µM] in assay [14]; 2.42% [at 23.6 µM] in assay [15].
On to `CCc1ccc(CC)cc1`, for which the compound was classed as inactive in [1], in assay [2], in assay [4], in [5], in assay [7] and in assay [8]. Also, the Potency result in [3], in assay [6], in assay [9], in assay [10], in [11] and in assay [12] was “inactive” each time. Moreover, the Potency result in [14] and in assay [15] was “inactive” each time.
As for `C=CCCCCCCCCOC(C)=O`, the outcome in [1], in assay [2], in assay [4], in [5], in assay [7] and in assay [8] was inactive. Also, the Potency result in assay [3], in assay [6], in assay [9], in assay [10], in assay [11] and in assay [12] was “inactive” throughout. The Potency entry in assay [14] is “inactive”.
For `CCOc1ccccc1OCCN[C@H](C)Cc1ccc(OC)c(S(N)(=O)=O)c1`, the outcome in assay [1], in assay [2], in assay [4], in assay [5], in [7] and in [8] was inactive. Besides, the call in [17] and in [18] was inactive. In addition, the Potency entry in [3], in [6], in [11] and in [13] was “inactive” each time. The Potency in assay [9] was 26.6 µM (active); in [10], 12.3 µM (active); in assay [14] it was 21.3 µM (active). Further, the max activation in assay [16] is -6.48%.
